The sample as a whole holds a higher share of hits than the screen did.
Pf Dd2 growth: qHTS Primary assay for Inhibitors of Plasmodium falciparum Dd2 growth in vitro | P. falciparum Dd2 growth, SYBR Green, 72 h | Potency, µM (highest dose often 28.9 µM), actives largely listed as inhibitors | 120,000 tested, 4.3% active; active = well fitted inhibition curve with a large enough effect; also: nearly all actives have a fitted effect of over 65% in size
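Readout: SYBR Green fluorescence, 485 nm excitation, 535 nm emission, after ~16 h lysis at 37C. Before that, Dd2-infected red cells (2.5% hematocrit) grew 72 h with compound, 29 uM top final concentration.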
Each line names hits and unclear results; the compound was inactive in the other large screens.

NC(=O)CN1CCCC(c2nc(-c3cn4ccccc4n3)no2)C1 (centres undefined)	none
COC(=O)CNC(=O)c1nc(-c2ccc(Cl)nc2)c2cnccn12	none
COc1cc(-c2noc(-c3ncn4c3COC(c3ccc(F)cc3)C4)n2)cc(OC)c1OC (centres undefined)	Pf Dd2 growth 11µM
CN(Cc1ccccc1)Cc1cc(CC2(NCc3ccc(F)cc3)COC2)no1	none
COc1ccccc1Nc1ncc2c(n1)CN([S+](=O)([O-])c1ccccc1)CCN2	none
CCCNC(=O)N1CCCN(S(=O)(=O)c2ccccc2)CCC(=O)NCC1	none
CCC(=O)Nc1ccc2nc(SCCOc3ccccc3)sc2c1	none
C[C@]1(CO)[C@H]2Cc3sc(NC(=O)c4cccc(F)c4)nc3[C@@H](CC(=O)NCc3ccco3)[C@]2(C)CC[C@H]1O	Pf Dd2 growth 8.9µM
O=C(O)c1cccc2c1CCN2S(=O)(=O)c1ccccc1F	none
Cc1ccc(NC(=O)NCCc2ncc(C)n2C2CCC2)cc1C	none
Cc1cccc(-c2noc(-c3ccccc3OCC(=O)Nc3ccc([N+](=O)[O-])cc3)n2)c1	none
Cc1cnc(CC2CCN(S(=O)(=O)c3ccc(C#N)cc3)C2)n1C1CC1 (centres undefined)	Pf Dd2 growth 10µM
Cn1cc(CN2C[C@H](C(=O)Nc3ccn(C)n3)C[C@@H]2c2cccc(C(F)(F)F)c2)cn1	none
Cc1cn2nc(C(=O)N3CCC(NC(=O)c4cccc(N(C)C)c4)CC3)cc2c(=O)[nH]1	none
CCNC(=O)NC1(CCOC)CCN(C(=O)Cc2cccc(OC)c2)CC1	none
COc1ccccc1CNC(=O)C[C@@H]1CCNC[C@@H]1Cc1cc(CSc2ccccc2)on1	none
O=C(NCc1ccccc1)C1Cn2cccc2C(=O)N1Cc1cccnc1 (centres undefined)	none
O=C(NC1CCN(c2cc(-c3ccc(Cl)cc3)[nH]n2)C1)c1cccnc1 (centres undefined)	none
Cc1ccc(CC(=O)Nc2ccc(-c3nnc4n3CCCC4)cc2)cc1	none
COc1ccc(C)cc1NC(=O)CC1CCCN(c2cnn(CC3CC3)c(=O)c2)C1 (centres undefined)	none
CN1C[C@@H](NS(C)(=O)=O)C[C@H]1c1nc(-c2ccc(Cl)cc2)no1	none
CCOC(=O)c1c(S(=O)(=O)N2CCCC(C(=O)N3CCN(c4cccc(C)c4C)CC3)C2)c(C)n(C)c1C (centres undefined)	Pf Dd2 growth 1.1µM
Cc1cn2nnc(C(=O)N3CCC(C(=O)NCc4cccc(Cl)c4)CC3)c2c(=O)[nH]1	Pf Dd2 growth 4.5µM
CC(C)CC(=O)Nc1ccc2nc(SCC(=O)N3CCOCC3)sc2c1	none
COc1cc2c(=O)c(S(=O)(=O)c3ccc(F)cc3)cn(Cc3ccccc3C)c2cc1OC	Pf Dd2 growth 11µM
COCCOc1cc(C)c2c(c1C)C[C@H]([C@H](C)C(=O)Nc1ccccn1)CC2	Pf Dd2 growth 13µM
CCOc1ccc(C(=O)c2cn(CC(=O)Nc3ccc4c(c3)OCCO4)c3ccc(OC)cc3c2=O)cc1	none
Cc1cc(C)n(CCNC(=O)c2ccc3c(c2)[nH]c(=O)n3C2CCC(O)CC2)n1 (centres undefined)	none
COc1ccc(CNC(=O)O[C@H]2COCCN(c3nc4ccccc4s3)C2)cc1	none
O=C(NCc1cccc2ccccc12)C1(c2ccc(Cl)cc2)CCOCC1	none
CCOc1ccc(NC(=O)c2oc3ccccc3c2NC(=O)COc2cccc(OC)c2)cc1	none
Cc1noc(C2CC3(CCN(C(=O)c4ocnc4C)CC3)CN2C)n1 (centres undefined)	none
O=C(OCC1CCCO1)c1ccc2c(c1)N(Cc1cccc(F)c1)C(=O)c1ccccc1S2(=O)=O (centres undefined)	none
O=C(c1ccc(C(F)(F)F)cc1)N1CCC2(C1)C(=O)N(Cc1ccccc1)c1ccccc12 (centres undefined)	none
Cn1cc(C2c3nccn3CCCN2C(=O)c2ncccc2F)cn1 (centres undefined)	none
CCc1cc(N2CCC(Oc3ccccc3OC)(C(=O)O)CC2)nc(C)n1	none
O=C(CC1CCN(C(=O)c2ccc(F)c(F)c2)C1)NCc1ccccc1 (centres undefined)	none
COCCOc1ccc2c(n1)CCN(C(=O)c1sccc1C)C2	none
COc1cccc(NC(=O)Cn2cc(C(=O)c3ccc(F)cc3)c(=O)c3cc(OC)ccc32)c1	none
CCNC(=O)N(C1CC1)C1CCOC2(CCN(C(=O)COc3ccccc3)CC2)C1 (centres undefined)	none
Cc1ccccc1C(=O)N1C(C(=O)NC(C)C)COC12CCN(C(=O)c1ccc(Cl)cc1)CC2 (centres undefined)	none
O=C(CC1CC1)N1CCC(Oc2cnc3c(ccn3-c3cncnc3)c2)CC1	none
c1ccc(CN2CCC[C@H]2c2nc(-c3ccnc(N4CCOCC4)c3)no2)cc1	Pf Dd2 growth 13µM
CC(=O)Nc1cccc(-c2ncc3c(n2)OCCN(Cc2ccc(F)cc2F)C3=O)c1	Pf Dd2 growth 13µM
CSc1cccc(N2C(=O)[C@@H]3C[C@@H](NC(=O)c4cccn4C)CCN3C2=O)c1	Pf Dd2 growth 10µM
COc1cc(-c2nc(-c3c(C)noc3C)cc3c2cc(C)n3C)ccn1	none
Cc1ccc(CN2C(=O)[C@@H]3C[C@@H](O)CN3C3(CN(CC4CC4)C3)C2=O)o1	none
CO[C@@]1(C)C[C@@H](O)C12CCN(C(=O)CN1CCc3ccccc3C1)CC2	none
O=C1COC[C@H]([C@H](O)c2ccc(NS(=O)(=O)c3ccc(F)cc3)cc2)N1	none
CCOC(=O)CCNC(=O)N1[C@@H]2CC[C@H]1CC(NC(=O)c1ccc(F)cc1)C2 (some centres undefined)	none
Cc1nc2c(-c3ccc(F)cc3)c(C)nn2c(C)c1CCC(=O)NCc1ccc(F)cc1	none
Clc1ccccc1C1Cn2cnc(-c3nc(-c4ccncc4)no3)c2CO1 (centres undefined)	Pf Dd2 growth 5.6µM
O=C(NC1CCN(c2cnn(Cc3ccccc3)c(=O)c2)CC1)C1CCOCC1	none
CSc1cccc(NC(=O)Cn2c(N3CCCCC3)nc(C)c(C)c2=O)c1	none
O=C(NCc1nnc2ccc(-c3ccc(Cl)cc3)nn12)c1cccc(Br)c1	none
O=C(Nc1ccc([C@H]2OCC(=O)N(Cc3ccc(F)cc3)[C@@H]2CO)cc1)c1cnccn1	none
COc1cccc(CN2C(=O)OC3(CCN(C(=O)C4CCC4)CC3)C2(C)c2cccnc2)c1 (centres undefined)	none
CCCSC1=NC2(CCN(C(=O)NC3CCCCC3)CC2)N=C1c1ccc(Cl)cc1	none
COC(=O)C1=C(C)N(Cc2ccccc2F)C(=O)CC1c1ccccc1Cl (centres undefined)	none
CN1CCC2(C1)CN(Cc1ccccc1)c1ccc(C(=O)NCc3cccs3)cc12 (centres undefined)	Pf Dd2 growth 7.08µM
CN(C(=O)CSc1nnc(-c2ccc([N+](=O)[O-])cc2)o1)C1CCCCC1	none
Cc1ccc([S+](=O)([O-])N2CCn3c(nn(-c4ccc(C(F)(F)F)cc4)c3=O)C2)cc1	none
COc1ccc(-c2nc(C(C)C)nc3c2CN([S+](=O)([O-])c2cccc(OC)c2)CC3)cc1	none
O=C1CC(c2ccccc2)N(C(=O)CNC(=O)c2nccc3ccccc23)CCCCCCN1 (centres undefined)	Pf Dd2 growth 0.35µM
COC[C@H]1C[C@@H](NC(=O)c2ccc(OC)cc2)[C@H](O)[C@@H]1O	none
N#Cc1cccc(C(=O)N2CCC3(CC2)NC(=O)N(Cc2ccccc2Cl)C3=O)c1	none
CCOCC1(C)COc2ccc(C(=O)N(C)c3ccccc3)cc2N1 (centres undefined)	none
CCOC(=O)N1CCN(C2CCCN(Cc3cc(C)ccc3-n3cccn3)C2)CC1 (centres undefined)	Pf Dd2 growth 10µM
CCCn1c(C)cnc1CC1CCN(C(=O)c2c(C)noc2C)CC1	none
O[C@@H]1CN(CC2CCNCC2)CC[C@H]1c1ccc2ccccc2c1	Pf Dd2 growth 11µM
Cc1cnc(CCNC(=O)c2ccnn2C)n1C1CC1	none
c1cncc(-c2nc(CCNc3ncncn3)cs2)c1	none
CC(C)c1nc2c(c(-c3ccc(Cl)cc3)n1)CCN([S+](=O)([O-])c1ccccc1)CC2	Pf Dd2 growth 11µM

Screening data deposited in PubChem by National Center for Advancing Translational Sciences (NCATS).
